CDC25B-CDK2 inh: human CDC25B-CDK2/CyclinA binding inhibition | P30305+P24941 | HTRF CDC25B-CDK2/CyclinA binding, anti-His/anti-Flag; hits give high values | z-score (concentration not given with the values) | 94,000 compounds, 0.72% hits | AID 1259370; in the data active = z-score above about 3.2
HIV TAR-Tat: HIV-1 TAR-Tat binding disruption; AID 1259389; z-score (concentration not given with the values); HIV-1 TAR RNA, Tat peptide displacement FRET; hits give high values; 100,000 compounds, 0.6% hits; active = z-score of 3 or more in at least 2 runs
Numbers without * were called inactive; x = no result shown. Compounds with a hit are over-represented: about 0.9% of the library has one in this group of screens.

SMILES	CDC25B-CDK2 inh	HIV TAR-Tat
O=S(=O)(c1ccccc1)N1CCN(Cc2ccc3c(c2)OCO3)CC1	-0.65	1.2
Cc1ccc(N(C)S(=O)(=O)c2cn(C)cn2)cc1	x	0.87
Nc1c(C(=O)NCc2ccco2)sc2nc(-c3ccncc3)ccc12	12*	-3.5
CCCCc1nn2c(=O)cc(CSCC(=O)Nc3ccc(F)cc3)nc2s1	x	0.43
COc1ccc(OC)c(NC(=O)CCc2nc(-c3cccs3)no2)c1	0.72	0.99
Cc1cccc2c3c(ccc12)C1=C(C(=O)C3=O)[C@@H](C)CO1	x	17*
O=C(O)c1ccc2c(c1)C1C3CCC(C3)C1C(c1c(F)cccc1Cl)N2 (stereo not given)	-0.6	-0.42
OCCN1CCN(c2ncnc3c2cnn3-c2ccccc2)CC1	x	0.55
CCOc1cc(C2CC(=O)N3CN(c4ccc(OC)cc4OC)CSC3=C2C#N)ccc1O (stereo not given)	3.1*	-1.1
COC(=O)c1cc(S(=O)(=O)Nc2ccc(F)c(F)c2)c[nH]1	x	1.6
CCN1C(=O)c2cc(C(=O)NC(C)C)nn2CC1(C)C(=O)NC1CCCC1 (stereo not given)	x	0.37
O=C(O)CCCNc1cc(N2CCC(=O)CC2)c2noc3c2c1C(=O)c1ccccc1-3	14*	27*
Cc1cn2c(=O)c(S(=O)(=O)Nc3ccc(F)cc3)c(C)nc2s1	x	-0.99
CC1CCCC(NC(=O)CN2C(=O)CSc3ncccc32)C1C (stereo not given)	-2.2	-0.93
N#Cc1c(SCC(=O)NCC2CCCO2)nc2c(c1-c1ccco1)CC/C2=C/c1ccco1 (stereo not given)	x	20*
Cc1nn2c(=O)cc(CSc3nc4ccc(NC(=O)c5cccs5)cc4s3)nc2s1	x	-0.88
O=C(NC1CCCCC1)c1cn2c3c(ccc(Cl)c3c1=O)OCC2	x	2.2
Cn1cccc1-c1cc2n(n1)CCCN2C(=O)Nc1ccc(F)c(Cl)c1	x	0.35
Cc1ccc(NC(=O)Nc2ccc3snnc3c2)cc1	-0.55	x
COc1ccc(OCCn2nnc3sc4c(c3c2=O)CCCC4)cc1	0.44	3.3*
CCn1c2ccccc2c2cc(CN3CCN(Cc4cccc([N+](=O)[O-])c4)CC3)ccc21	2.7	x
CCCCOC(=O)NNOC(=O)CCCC	-0.51	x
Cc1cc(C(=O)C(=O)Nc2nnc(-c3ccco3)s2)c(C)n1-c1ccccc1Cl	-1.1	33*
Cc1cc(=O)n2[nH]c(Cc3cccc(F)c3)nc2n1	1.6	0.41
CCCc1occc(=O)c1/C=C/O	x	1.6
SMILES	CDC25B-CDK2 inh	HIV TAR-Tat
NC(=O)Cn1c(=O)n(Cc2ccc3c(c2)OCO3)c(=O)c2oc3ccccc3c21	x	1.7
Cc1cccc(Oc2nc3ccccc3n3c(=O)[nH]nc23)c1C	0.39	0.3
CCCCNc1cc(N2CCN(CCO)CC2)c2noc3c2c1C(=O)c1ccccc1-3	0.83	7.7*
Cc1ccccc1NC(=O)Nc1sc2nc3n(c(=O)c2c1C)CCC(C)CC3 (stereo not given)	12*	0.07
Oc1ccccc1CNc1nc2c(s1)CCc1ccccc1-2	-1.5	1.1
COc1ccc(NC(=O)Cn2nc3c(cc2=O)CCC3)cc1Cl	0.37	13*
CCC1CCCCN1CCCNC(=O)C1CCCN(S(=O)(=O)N2CC(C)CC(C)C2)C1 (stereo not given)	x	1.3
Cc1c(-n2c(=O)c(C#N)cc3c(=O)n4ccccc4nc32)c(=O)n(-c2ccccc2)n1C	0.87	0.27
O=c1c2cccnc2n(Cc2ccc(Cl)cc2)c(=O)n1Cc1ccc2c(c1)OCO2	-1.5	-0.98
Cc1ccsc1CCNS(=O)(=O)c1cc(F)ccc1CN1C(=O)c2cccnc2C1=O	x	-0.45
COc1cccc(Cn2cc3c(-c4ccc(OC)c(OC)c4)nnc-3c3cc4c(cc32)OCCO4)c1	2.8	5.1*
O=C(CSC1=NS(=O)(=O)c2ccccc2N1)Nc1ccc(Br)cc1F	x	1.8
Cc1ccc(-c2[nH]nc3nc(-c4ccc(O)c(O)c4)cc(C(=O)O)c23)cc1	-0.27	20*
Cc1cc(C)c(CN2CCCN(Cc3ccccc3)S2(=O)=O)c(C)c1	x	1.3
CCN(CC)c1ccc(Nc2nc(-c3sc(N)nc3C)cs2)cc1	0.23	5.7*
O=C(Nc1cccc(Cl)c1)C1=Cc2sc3c(c2CS1)CCCC3	x	-3.7
O=C(Nc1ccc(OC(F)(F)F)cc1)Nc1cc(-c2ccco2)[nH]n1	8.7	x
Cc1ccc(C2CC(=O)N3CN(C(C)c4ccccc4)CSC3=C2C#N)cc1 (stereo not given)	5*	1.2
COC(=O)c1ccc(N2CSC3=C(C#N)C(c4ccc(F)cc4)CC(=O)N3C2)cc1 (stereo not given)	6.6*	-0.31
COc1ccc(N2C(=O)c3cccnc3C2Nc2cccc(F)c2)cc1 (stereo not given)	x	0.69
O=C1C2C(c3ccccc3)OC3(C(=O)c4ccccc4C3=O)C2C(=O)N1c1ccc(F)c(Cl)c1 (stereo not given)	0.7	1.4
Cc1cccc(Nc2nc(-c3ccc(O)c(O)c3)cs2)n1	-0.54	16*
COc1ccc(-c2nc3c(c(=O)[nH]2)Cc2cc(Br)cc(OC)c2O3)cc1O	-1.8	1.7
NCc1nc2cccnc2n1Cc1ccc(Cl)cc1	-1.8	-3
O=C(CN1C(=O)CSc2ccc(S(=O)(=O)N3CCCC3)cc21)NCc1cccs1	x	1.1
SMILES	CDC25B-CDK2 inh	HIV TAR-Tat
Cc1cccc2c1N[C@H](c1ccc(C(=O)O)cc1)C1CC=CC21 (stereo not given in full)	6.8*	2.9
O=C(COc1ccccc1Cl)Nc1ccc(OCc2cc(=O)n3c4c(sc3n2)CCCC4)cc1	0.36	-1.5
CN(C)CCNc1oc(-c2ccc(S(=O)(=O)N3CCc4ccccc4C3)cc2)nc1C#N	-1.5	-2.1
CC(C)(C)NC(=O)c1cccc(N2C(=O)c3cccc([N+](=O)[O-])c3C2=O)c1	0.16	x
COC(=O)C1Cc2cc(OC)c(OC)cc2C(Cc2ccc(OC)c(OC)c2)=N1 (stereo not given)	8.9*	-0.5
CCN(C(=O)Cn1ncc2c([nH]c3ccccc32)c1=O)c1ccccc1	x	0.2
Cc1cccn2c(=O)cc(COc3ccccc3NS(=O)(=O)c3ccc(Cl)cc3)nc12	x	0.3
COc1ccc(C2C3=C(Nc4nc(N)[nH]c(=O)c42)c2ccccc2C3=O)cc1 (stereo not given)	14*	3.7*
CC(C)c1ccc(-c2noc(N3CCC(C(=O)N4CCN(C5CCCCC5)CC4)CC3)n2)cc1	x	-1.2
CCOc1ccc(-c2n[nH]c3c2cnc2cc4c(cc23)OCCO4)cc1	15*	17*
COc1ccc(C2CC(=O)N3CN(C4CCCCC4)CSC3=C2C#N)c(OC)c1 (stereo not given)	0.97	1.6
C=C1c2c(Cl)ccc(O)c2C(O)=C2C(=O)[C@]3(O)C(O)=C(C(N)=O)C(=O)[C@@H](N(C)C)[C@@H]3[C@@H](O)[C@H]12	x	20*
O=C(Cn1ncc2c([nH]c3ccccc32)c1=O)N1CCC(c2ccccc2)C1 (stereo not given)	x	1.3
CC(C)c1ccc([C@@H]2Nc3ccc(C(=O)O)cc3[C@@H]3C=CC[C@@H]32)cc1	-0.19	x
CCc1ccccc1Nc1nc(-c2sc(N)nc2C)cs1	2.6	-7
CCCC(=O)N1c2ccccc2C(=C2SC(C(=O)OC)=C(C(=O)OC)S2)C(=S)C1(C)C	-4.6	0.88
O=C(Nc1ccccc1F)C1=Cc2sc3c(c2CS1)CCCC3	x	-1.8
Cc1ccccc1N1CSC2=C(C#N)C(c3cccc(F)c3)CC(=O)N2C1 (stereo not given)	8*	-1.5
CC1CC(=O)Nc2cc(S(=O)(=O)NCCN3CCc4ccccc4C3)ccc2S1 (stereo not given)	x	1.3
Cc1ccc2nc(NC3=NCN(C(C)C)CN3)nc(C)c2c1	8.1*	-1
